Results as given in PubChem BioAssay (NCATS).
Records with an inconclusive call do not appear. Entries that show only a call come without a potency. Unmarked numbers belong to inactive results. Activity calls are given as the source filed them. Calls follow the shape of the dose curve; as a rule, active = well fitted cell-killing curve with a large enough effect; inconclusive = small, poorly fitted or top-dose-only effect; inactive = flat fitted curve, though single readings scatter. Peptide text beside a SMILES is read from it. * marks the point of attachment. Hexanoyl = CCCCCC(=O)*

Assay: OV-KATE Cancer Cell Toxicity qHTS against the NCATS CANVASS Library (AID 1347345)
Settings: OV-KATE cells viability, CellTiter-Glo luminescence, 72 h; series mostly up to 38.3 µM
Text: Natural products and their derivatives continue to be wellsprings of nascent therapeutic potential. However, many laboratories have limited resources for biological evaluation, leaving their previously isolated or synthesized compounds largely or completely untested. To address this issue, the Canvass library of natural products was assembled (https://tripod.nih.gov/canvass), in collaboration with academic and industry researchers, for quantitative high-throughput screening (qHTS) across a diverse set of cell-based and biochemical assays. The pure (>85% purity by liquid chromatography/mass spectrometry [LC/MS]) Canvass library of 346 natural products were submitted by 45 academic laboratories and companies around the world. We collected pure natural products to circumvent deconvolution and structure elucidation due to time and resource limitations. The library was formatted into 1536-well plates and evaluated in 50 qHTS (in an 11-pnt concentration series) bioassays with broad scope of disease-relevant mechanisms. The resulting data set from 50 different assays was then systematically analyzed to identify overall trends and specific natural products with interesting biological activities. Reported herein are the results of each individual qHTS and their corresponding assay protocol. National Center for Advancing Translational Sciences (NCATS), Rockville, MD National Institute of Health (NIH), Bethesda, Maryland
Cancer Cell Toxicity protocol for cell lines COV-362, OV-KATE, OV-SAHO, UWB1.289, UWB1.289-WTBRCA1, HEK-293, HPAF-II, Panc-1005, SW1088, or U-118MG. 1. In a 1536 well, white solid bottom tissue culture plates (Corning 7494), corresponding cells (COV-362, OV-KATE, OV-SAHO, UWB1.289, UWB1.289-WTBRCA1, HEK-293, HPAF-II, Panc-1005, SW1088, or U-118MG) were dispensed in each well at a final concentration of 1000 cells / well (6uL volume) using the Multidrop Combi (Thermo Fisher Scientific) dispenser. 2. The plates were incubated for 4 hours at 37 degrees C/5% CO2/95% Rh. 3. Compounds were pin transferred (~23nL volume) via Wako Pin-tool (Wako Automation, Richmond VA) equipped with a 1536 pin head. The assay plates were treated with compounds in an 11-pnt concentration series with a final concentration range of […] to 85uM. 4. Bortezomib was used as a single dose control (0.5mM column 4, rows 1 - 32) at a final concentration of 1.9uM and as a 16pnt titration (1mM; 1:2 dilution; 16-points; n = 2; column 3, rows 1 - 32) with final concentration range of 0.1nM - 3.8uM. 5. The assay plates were incubated for 72 hours at 37 degrees C/5% CO2/95% Rh. 6. 3uL CellTiter-Glo detection reagent was then added to the plates (columns 2 - 48, rows 1 - 32) and incubated at room temperature for additional 15min. 7. Luminescence signal was acquired via the ViewLux plate reader (PerkinElmer) using a clear filter, 2 second exposure and 2x binning settings.
Potency is read from the fitted curve at half-maximal effect.

Q: For O=c1cc(-c2ccc(O)cc2)oc2cc(O)c([C@@H]3OC(CO)[C@H](O)[C@@H](O)[C@H]3O)c(O)c12 (stereo not given in full), which Potency is on record?
A: The Potency was “inactive”.

Q: For O[C@H]1c2ccccc2-c2c3c(cc4c2[C@@H]1NCC4)OCO3, which Potency is on record?
A: The Potency was “inactive”.

Q: Which Potency does the source give for C[C@H]1CCC2(OC1)O[C@H]1C[C@H]3[C@@H]4CC(=O)[C@]5(O)C[C@H](O)CC[C@@]5(C)[C@H]4CC[C@@]3(C)[C@H]1[C@H]2C (stereo not given in full) here?
A: Its Potency is “inactive”.

Q: For CC1(C)CC[C@]2(CO)CC[C@]3(C)C(=CCC4[C@@]5(C)CC[C@H](O)C(C)(C)C5CC[C@]43C)C2C1 (stereo not given in full), which Potency is on record?
A: Its Potency is “inactive”.

Q: Which Potency does the source give for C/C(=C\[C@@H](C)CC/C=C/CC/C=C/C(=O)O)[C@H](O)[C@H](C)C(=O)CCCC1CC(=O)NC(=O)C1 here?
A: Its Potency is “inactive”.

Q: For C/C=C(/C)c1cc(O)c(C)c2c1Oc1cc(O)cc(C)c1C(=O)O2, which Potency is on record?
A: The Potency was “inactive”.

Q: For C[C@@]12C[C@@H](C[C@@H]3C(=O)O[C@@H](c4ccoc4)[C@H](OC(=O)c4ccccc4)[C@@H]31)OC2=O, which Potency is on record?
A: The Potency was “inactive”.

Q: Which Potency does the source give for O=C1CC(c2ccc(O)cc2)Oc2cc(O)cc(O)c21 (stereo not given) here?
A: Its Potency is “inactive”.

Q: Which Potency does the source give for CC(=O)c1c(C)cc2c(c1O)C(=O)c1c(O)cc(O)cc1C2=O here?
A: Its Potency is “inactive”.

Q: For C/C=C(/C)c1c(Cl)c(OC)c(C)c2c1Oc1c(Cl)c(O)c(Cl)c(C)c1C(=O)O2, which Potency is on record?
A: Its Potency is “inactive”.

Q: With COC(=O)[C@]1([C@H]2CCC(=O)O2)CC(=O)c2c(O)cc(C)cc2O1 as the compound, how does the Potency read?
A: Its Potency is “inactive”.

Q: With CN1CC[C@]2(c3cccc4c3N[C@H]3N(C)CC[C@@]43[C@]34CCN(C)[C@H]3Nc3ccccc34)c3ccccc3N[C@H]12 as the compound, how does the Potency read?
A: The Potency was 18.8 µM (active).

Q: Which Potency does the source give for CN1CC[C@@]23c4ccccc4N[C@@H]1[C@@]21CCN(C)[C@@H]3Nc2ccccc21 here?
A: The Potency was “inactive”.

Q: With C=C[C@]1(C)CC[C@@H]([C@H](C)C(=O)/C=C/C(C)(C)O)O1 as the compound, how does the Potency read?
A: Its Potency is “inactive”.

Q: With COc1c(O)cc(O)c2c(=O)cc(-c3ccccc3)oc12 as the compound, how does the Potency read?
A: Its Potency is “inactive”.

Q: Which Potency does the source give for COC(=O)[C@@]1(C)CCC[C@]2(C)c3cc(OC)ccc3CC[C@@H]12 here?
A: The Potency was “inactive”.

Q: With C=C(Cl)[C@](Cl)(CBr)CC[C@@H](Br)C(C)(C)Cl as the compound, how does the Potency read?
A: Its Potency is 10.6 µM (active).

Q: With C=CC(C)(C)C(=O)[C@@H](C)[C@@H]1CC[C@@](C)(C=C)O1 as the compound, how does the Potency read?
A: The Potency was “inactive”.

Q: Which Potency does the source give for Cc1cc(O)cc2c1C(=O)c1c(O)cc(O)cc1C2=O here?
A: Its Potency is “inactive”.

Q: For CC[C@@H]1C[C@@]2(CC)OC(=O)[C@@]3(CC)[C@H](CC)[C@@H]1[C@@H]23, which Potency is on record?
A: Its Potency is “inactive”.

Q: With CCC(=O)N[C@@H](C[C@H](C)C(Cl)(Cl)Cl)C(=O)N1C(=O)C=C(OC)[C@@H]1CC(C)C as the compound, how does the Potency read?
A: Its Potency is “inactive”.

Q: With COC1C(C)OC(OCC23C[C@@H]4[C@H](C)CC[C@H]4C4(C=O)CC2C=C(C(C)C)C34C(=O)O)[C@@H](O)[C@H]1O (stereo not given in full) as the compound, how does the Potency read?
A: The Potency was “inactive”.

Q: Which Potency does the source give for CCCCCC(=O)N[C@@H](CC(C)C)C(=O)N[C@H](C=O)CCC(=O)O (Hexanoyl-Leu-Glu-aldehyde) here?
A: The Potency was “inactive”.

Q: With C[C@@]12CCC[C@@](C)(C(=O)O)[C@H]1CC[C@@]13C[C@@H](CC[C@H]12)[C@](C)(O)C3 as the compound, how does the Potency read?
A: Its Potency is “inactive”.

Q: Which Potency does the source give for O=Cc1ccc2n1C[C@]1(OC2)O[C@H](CO)[C@@H](O)[C@@H]1O here?
A: Its Potency is “inactive”.

Q: With CC[C@@H](c1cc(OC)c(OC)cc1OC)[C@H](C)[C@@H](/C(C)=C/c1cc(OC)c(OC)cc1OC)c1cc(OC)c(OC)cc1OC as the compound, how does the Potency read?
A: Its Potency is “inactive”.

Q: For C=C1C[C@]23C=CC(=O)[C@@](C)(CCCC(C)C(=O)N[C@@H](CO)C(=O)O)[C@@H]2C[C@@H]1CC3 (stereo not given in full), which Potency is on record?
A: Its Potency is “inactive”.

Q: With CO[C@@H](C[C@@H](C)[C@@H](O)/C=C/C=C/CNC(=O)C(C)(C)[C@H](O)\C(C)=C/C=C\C=C\Cc1cnco1)[C@]1(O)[C@@H](C)C(=O)N(C)[C@@]12COC2=O as the compound, how does the Potency read?
A: The Potency was “inactive”.

Q: With COC12OC1(C13OC1(OC)C(=O)c1cc4cc(C)oc(=O)c4c(O)c1C3O)C(O)c1c(cc3cc(C)oc(=O)c3c1O)C2=O (stereo not given) as the compound, how does the Potency read?
A: The Potency was “inactive”.

Q: For C/C1=C/[C@@H](C)[C@H](O)C/C=C/CC/C=C/C(=O)O[C@@H]1[C@H](C)C(=O)CCCC1CC(=O)NC(=O)C1, which Potency is on record?
A: The Potency was “inactive”.

Q: For O=C1OC(CCO)c2cccc(O)c21 (stereo not given), which Potency is on record?
A: Its Potency is “inactive”.

Q: For COc1cc(C2OCC3C(c4ccc(O)c(OC)c4)OCC23)ccc1O (stereo not given), which activity change, negative = cytotoxicity is on record?
A: Its activity change, negative = cytotoxicity is -0.541% [at 7.64 µM].

Q: Which Potency does the source give for C[C@@]12CCC[C@@](C)(C(=O)OP(=O)(O)OC[C@H]3O[C@@H](n4cnc5c(N)ncnc54)[C@H](O)[C@@H]3O)[C@H]1C[C@@H](O)[C@@]13C[C@@H](CC[C@@H]21)[C@](C)(O)C3 here?
A: The Potency was “inactive”.

Q: Which Potency does the source give for [C-]#[N+][C@@]12C(=O)[C@@H]3[C@@H](O[C@@]4(C(=O)N(C)c5cccc1c54)C3(C)C)C(=O)[C@@]2(C)C=C here?
A: Its Potency is “inactive”.

Q: For COc1cc(C2C3=C(Cc4cc5c(cc42)OCO5)C(=O)OC3)cc(OC)c1OC (stereo not given), which Potency is on record?
A: Its Potency is “inactive”.

Q: For O=C1CC(c2ccc(O)cc2)Oc2ccccc21 (stereo not given), which Potency is on record?
A: The Potency was “inactive”.

Q: For C/C=C1/C2=CCCN3C(=O)O[C@H]([C@H]1O)[C@H]23, which Potency is on record?
A: The Potency was “inactive”.

Q: With C=C[C@@]1(C)CC[C@@H]([C@H](C)C(C)=O)O1 as the compound, how does the Potency read?
A: Its Potency is “inactive”.

Q: Which Potency does the source give for C=C1C(=O)O[C@H]2[C@H]1CCC(C)=C1CC[C@@](C)(O)[C@@H]12 here?
A: Its Potency is 11.8 µM (active).

Q: With C/C(=C\CC[C@@H](C)[C@H]1CC[C@]2(C)C3=CCC4C(C)(C)[C@@H](O)C[C@@H](O)[C@]4(C)C3[C@H](O)C[C@@]12C)CO (stereo not given in full) as the compound, how does the Potency read?
A: The Potency was “inactive”.
